Screening results deposited in PubChem by The Scripps Research Institute Molecular Screening Center.
FBW7 act: human FBW7 E3 ligase activation, primary screen. normalized activity (activation), % at 26.1 µM. AlphaScreen FBW7–phospho-cyclin E peptide binding, activator screen. Q969H0. 0.13% of 650,000 active; in the data active means normalized activity above about 1.9%;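 further: purified mutant Fbw7 with reduced substrate affinity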
Target sequence (Q969H0 whole entry, looked up): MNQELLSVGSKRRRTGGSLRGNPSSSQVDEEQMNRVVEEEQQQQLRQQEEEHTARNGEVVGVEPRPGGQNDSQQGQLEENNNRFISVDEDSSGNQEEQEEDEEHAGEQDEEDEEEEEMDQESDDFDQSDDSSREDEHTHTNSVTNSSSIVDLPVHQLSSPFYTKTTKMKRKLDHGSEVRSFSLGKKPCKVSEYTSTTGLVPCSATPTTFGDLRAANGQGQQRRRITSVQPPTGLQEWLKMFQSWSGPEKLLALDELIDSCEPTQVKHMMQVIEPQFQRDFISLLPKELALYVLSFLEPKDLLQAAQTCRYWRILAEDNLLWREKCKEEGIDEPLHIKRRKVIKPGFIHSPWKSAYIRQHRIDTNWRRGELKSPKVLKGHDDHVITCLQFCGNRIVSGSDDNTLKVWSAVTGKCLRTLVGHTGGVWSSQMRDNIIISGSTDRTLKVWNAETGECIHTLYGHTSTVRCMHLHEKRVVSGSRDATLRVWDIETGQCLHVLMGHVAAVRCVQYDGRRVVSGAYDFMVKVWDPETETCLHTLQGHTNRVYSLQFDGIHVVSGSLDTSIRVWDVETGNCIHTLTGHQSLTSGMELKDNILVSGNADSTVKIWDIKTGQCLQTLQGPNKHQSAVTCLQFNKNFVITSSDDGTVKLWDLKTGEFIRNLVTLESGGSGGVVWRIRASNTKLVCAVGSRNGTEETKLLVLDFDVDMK
MITF primary: blocks human microphthalmia-associated transcription factor. O75030. AlphaScreen MITF homodimerization, bead proximity signal. inhibition, % at 2.6 µM. 0.91% of 650,000 active. AID 1259374; in the data active means inhibition above about 50%
GPR151 ag: activators of human GPR151. PathHunter beta-arrestin GPR151 cells, luminescence. activation, % at 11.2 µM. 1% of 650,000 active; in the data active means activation above about 4.9%
TEAD-YAP block: TEAD-YAP interaction inhibition; HEK-TIYL cells, TEAD-Gal4/YAP UAS-luciferase luminescence; inhibition, % at 9.12 µM; 1.4% of 640,000 active; AID 1259422; in the data active means inhibition above about 32%
Each line names hits and unclear results; the compound was inactive in the other large screens; ! = not active in a repeat. Rows were chosen to be rich in hits. Some 3.5% of all compounds tested hit in one or more screens of this group.

CC(C)n1nccc1-c1nnc(NC(=O)C(C)(C)Oc2ccc(Cl)cc2)o1	TEAD-YAP block 37
CCOc1ccccc1CN(CCc1ccc2c(c1)OCO2)Cc1cc(OC)c(OC)cc1OC	none
COC(=O)CCCCCN1C(=O)/C(=C\c2cccnc2)SC1=S	none
C=CCc1cccc(/C=N/NC(=O)c2ccc(OC)cc2)c1O	TEAD-YAP block 50
COC(=O)C1=CN(Cc2ccc(Cl)cc2)C=C(C(=O)OC)C1c1ccccc1Br	none
Cc1ccc(NC(=O)Cn2ncc3c2-c2cc(C)ccc2OC3)nc1	TEAD-YAP block 35
CC(=O)Nc1ccc(Nc2nc(-c3ccc(C(=O)NC4CC4)cc3)nc3c2ncn3-c2ccccc2)cc1	TEAD-YAP block 48
COc1ccc(CCNc2nc(Nc3cccnc3)nc3c2ncn3-c2ccccc2)cc1	TEAD-YAP block 37.4
CC1CN(Cc2ccc(Cl)cc2)CC(C)O1 (stereo not given)	none
Nc1nc(Nc2ccc(Cl)cc2)nc2ccccc12	TEAD-YAP block 52
O=C(CCCCCN1C(=O)c2ccccc2C1=O)OC1CSCC1NC(=O)c1ccccc1 (stereo not given)	none
COc1ccc(OC)c(CN2C(=O)NC(=O)/C(=C\c3ccco3)C2=O)c1	MITF primary 57
COc1ccc(C(C)C)cc1-c1ccc(C(=O)N2CCN(C)CC2)c(N2CCOCC2)n1	none
COC(=O)c1cccc(NC(=O)COc2ccc(C)cc2Br)c1	TEAD-YAP block 91
Cc1ccccc1-n1c(C)cc(/C=C2/C(=N)N3C=CSC3=NC2=O)c1C	TEAD-YAP block 97
Cc1ccc(-c2c(NC3CCCC3)c(=O)c2=O)cc1C	TEAD-YAP block 32
Nc1c(S(=O)(=O)O)cc2c3c(cccc13)C(=O)N(CCO)C2=O	MITF primary 71.7
N=c1sc2c(n1CC(=O)c1ccc(I)cc1)CCCC2	none
COc1ccc(/C(C)=N/Nc2nncc3ccccc23)cc1	TEAD-YAP block 33
CC(C)(C)c1ccc(C(=O)Nc2nnc(COc3ccccc3)s2)cc1	none
CC1CCc2c(sc(N)c2C(=O)c2ccco2)C1 (stereo not given)	none
O=C(/C=C/c1ccc(Br)o1)Nc1ccccc1Cl	none
CCOC(=O)c1c(C)c(C(=O)Nc2ccc(C(=O)OC)cc2)c(C)n1CC	none
COc1ccc(-c2nc(Nc3ccc(NC(C)=O)cc3)c3ncn(-c4ccsc4)c3n2)cn1	TEAD-YAP block 51
O=C(CCl)Nc1ccc2c(c1)OCCCO2	none
CN(C)c1cccc(Nc2ccnc3c(-c4cccc(CO)c4)cnn23)c1	TEAD-YAP block 63
COc1cc(/C=C2/C(=O)NC(=O)N(Cc3ccco3)C2=O)ccc1OCC(=O)O	MITF primary 77
O=C(COc1ccc(Br)cc1Cl)NC(=S)Nc1ccccn1	TEAD-YAP block 46
COc1ccc(OC)c(N(CC(=O)Nc2ccc3c(c2)OCO3)S(C)(=O)=O)c1	none
O=C1N[C@@H](Cc2cnc[nH]2)C(=O)N2CCN(C(=O)c3cc(Cl)cc(Cl)c3)C[C@H]12	none
CCn1c2ccccc2c2cnc(N=CN(C)C)c(C#N)c21	TEAD-YAP block 42
O=C(CSc1cccc[n+]1[O-])Nc1cc(C(F)(F)F)cc(C(F)(F)F)c1	none
CCOC(=O)N1CCC(NC(=O)CSc2ccc(C(=O)Nc3ccccc3OC)cc2[N+](=O)[O-])CC1	none
COc1ccc(CCNc2cc(N3CCN(S(C)(=O)=O)CC3)ccc2[N+](=O)[O-])cc1OC	TEAD-YAP block 60.3
CCN1/C(=C/c2ccc3ccccc3[n+]2CC)Sc2cc(NC(C)=O)ccc21	none
O=c1[nH]c(Nc2nc3ccccc3s2)nc2ccccc12	none
Cc1nn2cc(CNC(=O)CC3C(=O)NCCN3Cc3ccccc3)nc2s1 (stereo not given)	none
Cc1ccc(OCC(=O)NCCc2nc3ccccc3[nH]2)c(Br)c1	none
COC(=O)CN1C(=S)N(C)C(=O)/C1=C/c1cc(OC)c(O)c(OC)c1	TEAD-YAP block 46
COc1ccccc1N1CCN(Cc2cc(COCc3ccccc3)c3cccnc3c2O)CC1	TEAD-YAP block 74
CN=c1scc(C)n1/N=C/c1ccc(O)c(O)c1O	none
COc1cc(Br)cc(/C=N/NC(=O)c2cccc(Br)c2)c1O	TEAD-YAP block 35
CC(C)(C)OC(=O)N/N=C\c1ccc(OC(=O)c2ccco2)cc1	TEAD-YAP block 59
COc1ccc(-n2nc(C(=O)NCC(=O)NCC3COc4ccccc4O3)c3ccccc3c2=O)cc1OC (stereo not given)	TEAD-YAP block 36.4
O=C(NCc1ccco1)C(Cc1ccccc1)NS(=O)(=O)c1ccc(Cl)cc1 (stereo not given)	none
COc1cc(NC(=O)c2cccc(-n3cc(NC(=O)Cc4ccc(F)c(C(F)(F)F)c4)cn3)c2)cc(OC)c1OC	none
O=C(NC(c1ccc(Cl)cc1)c1ccc2cccnc2c1O)c1ccccc1 (stereo not given)	TEAD-YAP block 75
COc1ccc(CCNc2nc(NCc3cccnc3)ncc2C)cc1	TEAD-YAP block 40.0
CCOC(=O)N1CCN(C(c2ccccn2)c2cc(Cl)c3cccnc3c2O)CC1 (stereo not given)	MITF primary 53
O=C(NCC1CCC2(CCN(Cc3ccc4ncccc4c3)CC2)O1)C1CCCO1 (stereo not given)	FBW7 act 2.1
OCCC1CCCCN1c1ccnc2c(-c3cccc(F)c3)cnn12 (stereo not given)	TEAD-YAP block 93
Cc1c(C(=O)NCc2ccccn2)sc2ncn(CC(=O)N3CCCCC3)c(=O)c12	none
CC(C)(C)c1ccc(C(=O)Nc2ccc(S(=O)(=O)Nc3nccs3)cc2)cc1	none
O=C(O)c1ccc(C(=O)Nc2ccccc2S(=O)(=O)Nc2nccs2)cc1	FBW7 act 3.7
Cc1ccc2nc(N3CCN(C=O)CC3)nc(-c3ccccc3)c2c1	FBW7 act 2.1
C[C@@H](N)c1ccc(C(=O)Nc2ccncc2)cc1	TEAD-YAP block 50.0
COc1ccc(CC2=NOC(CNC(=O)c3ocnc3C)C2)cc1 (stereo not given)	none
CC(Oc1ccc(Br)cc1)C(=O)O/N=C(\N)c1ccc([N+](=O)[O-])cc1 (stereo not given)	none
Clc1ccccc1CN1c2ccccc2N(Cc2ccccc2Cl)C1c1ccccc1Cl	TEAD-YAP block 81.1
O=C(Nc1ccc([N+](=O)[O-])cc1)c1ccc(N2C(=O)c3ccc([N+](=O)[O-])cc3C2=O)cc1	none
O=C(NCCc1ccccn1)C1CC12CCN(C(=O)CC1CCCCC1)CC2 (stereo not given)	none
CC(=O)c1ccc(NC(=O)CSc2ccc3nnc(-c4ccc(F)cc4)n3n2)cc1	none
CC(=O)N(C1=C(N2CCOCC2)C(=O)c2ccccc2C1=O)c1cc(C)cc(C)c1	TEAD-YAP block 39
CC(C)(C)C(=O)CNC(=O)c1ccncc1	TEAD-YAP block 57
Cc1ccc(CC(=O)NCc2ccc(F)cc2)cc1	TEAD-YAP block 39
Cn1cc(-c2nc(Nc3ccc(-n4cnc(N5CCC(O)CC5)n4)cc3)ncc2F)cn1	TEAD-YAP block 85
Brc1ccc(-c2nc(-c3ccccn3)no2)cc1	TEAD-YAP block 90
COc1cc(NC(=O)c2cccc([N+](=O)[O-])c2C)ccc1NC(=O)c1ccco1	none
COc1cccc(C(=O)Nc2noc3ccccc23)c1	TEAD-YAP block 57
COc1cc(C(=O)N2CCN(C(=O)c3ccc4cc[nH]c4c3)CC2)cc(OC)c1OC	none
COCCN=c1scc(-c2ccco2)n1/N=C/c1ccc(O)c(O)c1O	none
